Measurements: PubChem BioAssay AID1851 (National Center for Advancing Translational Sciences (NCATS), 2009)
Among all 16,000 compounds or so, about 5,700 (36%) were called active. Not shown: some 24% with an inconclusive outcome. Calls come from the whole dose curve; as a rule, active = well fitted curve in the direction sought with a large enough effect; inconclusive = small, poorly fitted or top-dose-only effect, or effect the other way; inactive = no such curve, though single readings can be large or run the other way. The list shows a part of the results.

Molecular target: Cytochrome P450 1A2 (Homo sapiens) (UniProt P05177)
Sequence (P05177 whole entry, looked up): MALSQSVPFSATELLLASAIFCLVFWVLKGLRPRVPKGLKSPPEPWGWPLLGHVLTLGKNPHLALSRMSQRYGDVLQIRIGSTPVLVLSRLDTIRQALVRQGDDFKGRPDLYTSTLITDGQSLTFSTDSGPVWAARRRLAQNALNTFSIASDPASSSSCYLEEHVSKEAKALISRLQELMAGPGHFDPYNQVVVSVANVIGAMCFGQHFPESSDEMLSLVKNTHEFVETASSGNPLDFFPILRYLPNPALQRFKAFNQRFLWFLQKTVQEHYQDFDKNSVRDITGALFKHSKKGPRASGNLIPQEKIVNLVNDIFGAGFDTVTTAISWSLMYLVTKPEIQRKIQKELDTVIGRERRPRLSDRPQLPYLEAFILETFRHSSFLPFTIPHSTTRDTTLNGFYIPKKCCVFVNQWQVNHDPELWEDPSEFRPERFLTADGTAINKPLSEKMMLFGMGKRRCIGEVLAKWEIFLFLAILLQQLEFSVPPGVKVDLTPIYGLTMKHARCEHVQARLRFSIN
Test: Cytochrome panel assay with activity outcomes
Conditions: recombinant CYP, pro-luciferin dealkylation, luminescence, p450-cyp1a2; series mostly up to 57.1 µM; activity, negative = inhibition: at the top concentration
% is set by controls: 0 for no effect and ±100 for the full control effect.

SMILES	activity, negative = inhibition	AC50
C[C@@H]1/C=C\CC(=O)OC[C@H](C)C(=O)N2CCC[C@@H]2C(=O)OC1	-1.21% [at 11.4 µM] (inactive)	–
COc1ccc2[nH]cc(CCNc3ncncc3-c3ccccc3C(F)(F)F)c2c1	–	10 µM (active)
CC(=O)COC(=O)CCc1nc2ccccc2[nH]c1=O	–	6.31 µM (active)
CCN(CC)S(=O)(=O)c1ccc(C(=O)Nc2ncn(Cc3ccccc3)n2)cc1	-10.7% (inactive)	–
COc1ccc(-n2ncc3c(NCC4CCCO4)ncnc32)cc1 (stereo unspecified)	–	14.1 µM (active)
O=[N+]([O-])c1ccc(N2CCN(CCOc3nonc3-c3ccccc3)CC2)c(Cl)c1	-19.6% (inactive)	–
CCOc1ccc(NCc2nnc(SCc3ccccc3Cl)n2-c2ccccc2)cc1	–	7.08 µM (active)
C/C(CCN1CCc2nc(-c3ccccc3)c(-c3ccccc3)cc2C1)=N\O[C@@H](C)CN1CCCCc2nc(C)c(C)cc21	-10.7% [at 11.4 µM] (inactive)	–
Cc1ccc(C)c(NC(=O)c2ncn[nH]2)c1	–	15.8 µM (active)
CN(C)c1ccc(NC(=O)c2cccc(N3C(=O)C4C5C=CC(C5)C4C3=O)c2)cc1 (stereo unspecified)	–	2 µM (active)
Cc1cc(-c2cc(C)c(O)c(C(C)(C)C)c2)cc(C(C)(C)C)c1O	–	0.631 µM (active)
C/C(=N\N=C1\NC(=O)CC(C(=O)O)S1)c1cccs1 (stereo unspecified)	-18.6% (inactive)	–
Cn1c(SCC(=O)NC2CC2)nnc1-c1cccc(NC(=O)c2ccccc2F)c1	17.5% (inactive)	–
CCCOc1ccc(/C=C/C(=O)Nc2ccc([N+](=O)[O-])cc2C)cc1OC	-5.77% (inactive)	–
CC(C)=CCC/C(C)=C/CO/N=C1/C[C@@H](O)[C@@H](O)[C@@H]2[C@@H]3C(=O)N(C4CCCCC4)C(=O)[C@H]3CC[C@H]12	-2.85% [at 11.4 µM] (inactive)	–
CNNCc1ccc(C(=O)NC(C)C)cc1	–	1.58 µM (active)
CCc1ccc(C(=O)COC(=O)C(Cc2ccccc2)NC(=O)C2CCC(C)CC2)cc1 (stereo unspecified)	-7.88% (inactive)	–
N#Cc1ccc(C2=NC(C(F)(F)F)(C(F)(F)F)c3c(n(Cc4ccco4)c(=O)[nH]c3=O)N2)cc1	-5.04% (inactive)	–
C[C@@H](c1ccccc1)N1C(=O)[C@H]2[C@@H]3[C@H](O)C=CC(=O)[C@H]3CC[C@H]2C1=O	-9.41% [at 11.4 µM] (inactive)	–
Cc1ccc(C)c(NC(=O)NCc2ccc(Cl)cc2)c1	–	0.794 µM (active)
CC(C)NC(=O)N1CCC2(CC1)CCN(C(=O)c1cc(C(F)(F)F)cc(C(F)(F)F)c1)CC2	2.82% (inactive)	–
COC(=O)c1sccc1NC(=O)CSc1cc(Cl)ccc1Cl	–	2.51 µM (active)
N#Cc1cccc(NC(=O)N2CCCC3(CCN(C(=O)c4csnn4)CC3)C2)c1	10.4% (inactive)	–
Cc1cccc(C2NC(=O)c3c(sc(C)c3C)N2)c1O (stereo unspecified)	–	3.55 µM (active)
COc1cc(/C=N/NC(=O)c2cccnc2)ccc1OC(=O)c1ccc2c(c1)OCO2	-25.7% (inactive)	–
CCOC(=O)N/N=C1/C[C@@H](O)[C@@H](O)[C@@H]2[C@@H]3C(=O)N([C@@H](C)c4ccccc4)C(=O)[C@H]3CC[C@@H]12	3.79% [at 11.4 µM] (inactive)	–
